Drawing on ChEMBL document CHEMBL1961873, “Compounds: GSK PKIS; Assays: Nanosyn kinase panel” (2012), this text covers inhibition for seven compounds.

The structures appear in SMILES notation.

In assay [1] the target is T1, 3-phosphoinositide-dependent protein kinase 1 (Homo sapiens) (UniProt O15530).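 Further: values are mean inhibition of PDK1.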
T1 sequence (whole entry): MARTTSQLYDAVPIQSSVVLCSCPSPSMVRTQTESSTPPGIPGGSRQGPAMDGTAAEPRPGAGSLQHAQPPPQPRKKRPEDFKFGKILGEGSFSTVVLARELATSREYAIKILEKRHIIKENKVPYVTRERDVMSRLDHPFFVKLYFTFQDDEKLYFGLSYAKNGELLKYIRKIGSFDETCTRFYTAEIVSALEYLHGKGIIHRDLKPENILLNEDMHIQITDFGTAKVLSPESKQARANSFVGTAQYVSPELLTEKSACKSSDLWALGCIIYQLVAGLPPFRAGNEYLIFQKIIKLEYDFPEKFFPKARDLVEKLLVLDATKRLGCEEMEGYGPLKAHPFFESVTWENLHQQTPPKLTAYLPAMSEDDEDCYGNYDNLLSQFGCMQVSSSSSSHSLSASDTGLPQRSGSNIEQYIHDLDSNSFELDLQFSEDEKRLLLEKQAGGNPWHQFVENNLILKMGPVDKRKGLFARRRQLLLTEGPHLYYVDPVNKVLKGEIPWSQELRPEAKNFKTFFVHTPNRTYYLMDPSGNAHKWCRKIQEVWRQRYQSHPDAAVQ
As to conditions: at 0.1 µM.

In assay [2] the target is cAMP-dependent protein kinase catalytic subunit alpha (Homo sapiens) (UniProt P17612). The note with it: at 0.1 µM.
Assay [3] shares this target. As to conditions: at 1 µM.
For assay [4], the target named is Protein kinase C alpha type (Homo sapiens) (UniProt P17252). As to conditions: at 0.1 µM.
The target is the same in assay [5]. The note with it: at 1 µM.
The target of assay [6] is Protein kinase C beta type (Homo sapiens) (UniProt P05771). As to conditions: at 0.1 µM.
The target is the same in assay [7]. The note with it: at 1 µM.
Assay [8] deals with Protein kinase C eta type (Homo sapiens) (UniProt P24723). The note with it: at 0.1 µM.
The target is the same in assay [9]. The note with it: at 1 µM.
Assay [10] addresses T2, Protein kinase C iota type (Homo sapiens) (UniProt P41743).
T2 sequence (whole entry): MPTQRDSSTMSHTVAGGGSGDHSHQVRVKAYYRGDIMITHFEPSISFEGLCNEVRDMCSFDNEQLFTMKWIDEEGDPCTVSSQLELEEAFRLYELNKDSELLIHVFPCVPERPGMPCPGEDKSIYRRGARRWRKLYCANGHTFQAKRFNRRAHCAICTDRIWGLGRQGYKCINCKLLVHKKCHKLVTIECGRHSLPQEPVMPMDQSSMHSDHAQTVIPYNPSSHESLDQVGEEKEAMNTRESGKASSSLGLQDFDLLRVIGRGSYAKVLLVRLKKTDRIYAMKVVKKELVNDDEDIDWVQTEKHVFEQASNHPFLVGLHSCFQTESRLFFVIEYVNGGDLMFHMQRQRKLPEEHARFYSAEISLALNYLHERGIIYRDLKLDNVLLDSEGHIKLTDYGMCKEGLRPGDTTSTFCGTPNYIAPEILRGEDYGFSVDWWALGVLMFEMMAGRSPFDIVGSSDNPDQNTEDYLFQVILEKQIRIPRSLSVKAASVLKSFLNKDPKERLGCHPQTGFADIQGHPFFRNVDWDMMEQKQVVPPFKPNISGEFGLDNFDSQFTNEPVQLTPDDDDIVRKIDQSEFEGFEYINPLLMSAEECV
As to conditions: at 0.1 µM.

In assay [11] the target is T2, Protein kinase C iota type (Homo sapiens). As to conditions: at 1 µM.
For assay [12], the target named is Protein kinase C theta type (Homo sapiens) (UniProt Q04759). As to conditions: at 0.1 µM.
Assay [13] shares this target. As to conditions: at 1 µM.
The target of assay [14] is Protein kinase C beta type (Homo sapiens) (UniProt P05771). As to conditions: at 0.1 µM. The source holds these as a separate data set.
The target is the same in assay [15]. As to conditions: at 1 µM. The source holds these as a separate data set.
The target of assay [16] is T3, Serine/threonine-protein kinase D1 (Homo sapiens) (UniProt Q15139).
T3 sequence (whole entry): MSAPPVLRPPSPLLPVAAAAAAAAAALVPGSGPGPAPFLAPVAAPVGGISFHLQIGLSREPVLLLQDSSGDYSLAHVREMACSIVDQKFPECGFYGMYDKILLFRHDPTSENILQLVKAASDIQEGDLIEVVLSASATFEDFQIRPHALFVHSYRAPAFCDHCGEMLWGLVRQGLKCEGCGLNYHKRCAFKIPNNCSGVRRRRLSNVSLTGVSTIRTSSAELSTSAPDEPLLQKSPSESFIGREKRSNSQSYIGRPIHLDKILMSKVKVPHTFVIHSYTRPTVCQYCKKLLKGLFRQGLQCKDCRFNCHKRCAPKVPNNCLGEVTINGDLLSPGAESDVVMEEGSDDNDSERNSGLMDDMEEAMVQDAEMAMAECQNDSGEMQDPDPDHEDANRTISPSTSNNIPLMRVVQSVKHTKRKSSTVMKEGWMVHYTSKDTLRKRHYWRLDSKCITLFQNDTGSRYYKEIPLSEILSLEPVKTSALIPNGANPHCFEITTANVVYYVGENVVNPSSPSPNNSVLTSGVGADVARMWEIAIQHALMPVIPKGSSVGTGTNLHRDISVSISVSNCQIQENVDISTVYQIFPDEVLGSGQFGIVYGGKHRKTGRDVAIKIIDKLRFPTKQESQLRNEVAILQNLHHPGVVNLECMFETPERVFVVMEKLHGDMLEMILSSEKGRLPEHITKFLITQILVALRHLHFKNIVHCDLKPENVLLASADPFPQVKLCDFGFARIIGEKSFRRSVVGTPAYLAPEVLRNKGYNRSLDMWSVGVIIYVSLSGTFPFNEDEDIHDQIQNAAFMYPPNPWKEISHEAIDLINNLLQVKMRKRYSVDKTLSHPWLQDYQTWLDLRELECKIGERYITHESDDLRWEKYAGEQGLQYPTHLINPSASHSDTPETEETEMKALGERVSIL
The note with it: at 0.1 µM.

Assay [17] has as its target T3, Serine/threonine-protein kinase D1 (Homo sapiens). The note with it: at 1 µM.
In assay [18] the target is T4, Serine/threonine-protein kinase D2 (Homo sapiens) (UniProt Q9BZL6).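 Further: reported percent inhibition values are means, part of the GSK PKIS kinase panel screen.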
T4 sequence (whole entry): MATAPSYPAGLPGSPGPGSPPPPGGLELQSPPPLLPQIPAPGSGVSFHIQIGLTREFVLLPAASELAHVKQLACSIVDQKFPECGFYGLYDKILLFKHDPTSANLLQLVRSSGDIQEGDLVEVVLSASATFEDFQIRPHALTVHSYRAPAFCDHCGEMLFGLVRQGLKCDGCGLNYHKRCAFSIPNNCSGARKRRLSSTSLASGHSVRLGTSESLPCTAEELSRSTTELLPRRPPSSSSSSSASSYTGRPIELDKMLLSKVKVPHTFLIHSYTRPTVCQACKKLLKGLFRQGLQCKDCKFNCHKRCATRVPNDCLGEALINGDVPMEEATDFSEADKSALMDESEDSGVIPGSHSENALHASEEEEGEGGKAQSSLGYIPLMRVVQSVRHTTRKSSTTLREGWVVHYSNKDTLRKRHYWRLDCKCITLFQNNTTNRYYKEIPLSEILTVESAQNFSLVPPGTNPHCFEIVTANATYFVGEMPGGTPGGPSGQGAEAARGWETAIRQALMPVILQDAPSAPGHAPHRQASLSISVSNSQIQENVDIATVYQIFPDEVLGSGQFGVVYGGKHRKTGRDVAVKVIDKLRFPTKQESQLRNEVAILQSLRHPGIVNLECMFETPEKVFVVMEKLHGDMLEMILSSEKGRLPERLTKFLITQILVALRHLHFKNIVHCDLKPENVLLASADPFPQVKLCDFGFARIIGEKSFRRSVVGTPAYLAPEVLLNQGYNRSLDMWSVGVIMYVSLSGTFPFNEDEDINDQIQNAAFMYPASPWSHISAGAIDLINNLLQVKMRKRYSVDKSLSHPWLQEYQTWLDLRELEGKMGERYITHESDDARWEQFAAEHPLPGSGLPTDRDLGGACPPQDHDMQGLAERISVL
The note with it: at 0.1 µM.

Assay [19] addresses Protein kinase C gamma type (Homo sapiens) (UniProt P05129). The note with it: at 0.1 µM.
The target is the same in assay [20]. As to conditions: at 1 µM.

Chain of Protein kinase C eta type (Homo sapiens) (P24723 whole entry): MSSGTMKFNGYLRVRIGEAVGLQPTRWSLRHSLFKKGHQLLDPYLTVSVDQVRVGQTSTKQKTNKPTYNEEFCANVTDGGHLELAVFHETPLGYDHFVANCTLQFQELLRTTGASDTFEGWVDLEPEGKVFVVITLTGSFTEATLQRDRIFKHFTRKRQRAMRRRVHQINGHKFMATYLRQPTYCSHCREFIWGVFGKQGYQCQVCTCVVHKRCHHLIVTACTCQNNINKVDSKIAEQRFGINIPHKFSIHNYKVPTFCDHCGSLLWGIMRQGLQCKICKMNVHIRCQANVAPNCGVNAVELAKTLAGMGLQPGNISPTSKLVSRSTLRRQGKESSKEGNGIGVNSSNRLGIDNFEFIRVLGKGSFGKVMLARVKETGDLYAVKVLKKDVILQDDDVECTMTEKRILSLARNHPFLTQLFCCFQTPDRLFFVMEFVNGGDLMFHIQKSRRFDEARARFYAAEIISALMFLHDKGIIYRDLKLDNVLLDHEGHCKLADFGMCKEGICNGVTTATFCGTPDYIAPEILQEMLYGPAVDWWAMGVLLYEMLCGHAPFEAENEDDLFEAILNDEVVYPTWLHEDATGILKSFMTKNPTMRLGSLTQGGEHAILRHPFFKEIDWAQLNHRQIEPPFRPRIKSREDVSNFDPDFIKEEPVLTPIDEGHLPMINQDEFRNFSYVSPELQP
Chain of Protein kinase C beta type (Homo sapiens) (P05771 2-671 limits assumed): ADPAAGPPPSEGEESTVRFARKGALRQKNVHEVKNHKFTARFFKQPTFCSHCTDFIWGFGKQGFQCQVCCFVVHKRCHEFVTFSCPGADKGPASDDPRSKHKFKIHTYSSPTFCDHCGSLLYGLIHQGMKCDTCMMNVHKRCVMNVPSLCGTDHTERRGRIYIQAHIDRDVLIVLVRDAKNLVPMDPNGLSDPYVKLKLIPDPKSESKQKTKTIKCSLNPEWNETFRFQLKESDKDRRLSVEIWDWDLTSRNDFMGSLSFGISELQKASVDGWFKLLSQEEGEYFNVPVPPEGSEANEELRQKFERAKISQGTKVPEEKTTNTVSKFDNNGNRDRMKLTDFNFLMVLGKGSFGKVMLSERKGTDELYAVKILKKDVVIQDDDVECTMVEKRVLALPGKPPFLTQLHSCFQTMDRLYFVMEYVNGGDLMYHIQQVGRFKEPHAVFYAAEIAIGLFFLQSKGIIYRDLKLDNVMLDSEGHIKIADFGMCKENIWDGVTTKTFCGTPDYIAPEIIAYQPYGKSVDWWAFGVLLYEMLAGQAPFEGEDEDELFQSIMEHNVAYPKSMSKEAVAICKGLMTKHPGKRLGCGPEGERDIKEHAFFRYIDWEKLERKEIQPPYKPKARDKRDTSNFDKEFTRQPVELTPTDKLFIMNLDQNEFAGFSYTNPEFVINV
Chain of Protein kinase C theta type (Homo sapiens) (Q04759 whole entry, looked up): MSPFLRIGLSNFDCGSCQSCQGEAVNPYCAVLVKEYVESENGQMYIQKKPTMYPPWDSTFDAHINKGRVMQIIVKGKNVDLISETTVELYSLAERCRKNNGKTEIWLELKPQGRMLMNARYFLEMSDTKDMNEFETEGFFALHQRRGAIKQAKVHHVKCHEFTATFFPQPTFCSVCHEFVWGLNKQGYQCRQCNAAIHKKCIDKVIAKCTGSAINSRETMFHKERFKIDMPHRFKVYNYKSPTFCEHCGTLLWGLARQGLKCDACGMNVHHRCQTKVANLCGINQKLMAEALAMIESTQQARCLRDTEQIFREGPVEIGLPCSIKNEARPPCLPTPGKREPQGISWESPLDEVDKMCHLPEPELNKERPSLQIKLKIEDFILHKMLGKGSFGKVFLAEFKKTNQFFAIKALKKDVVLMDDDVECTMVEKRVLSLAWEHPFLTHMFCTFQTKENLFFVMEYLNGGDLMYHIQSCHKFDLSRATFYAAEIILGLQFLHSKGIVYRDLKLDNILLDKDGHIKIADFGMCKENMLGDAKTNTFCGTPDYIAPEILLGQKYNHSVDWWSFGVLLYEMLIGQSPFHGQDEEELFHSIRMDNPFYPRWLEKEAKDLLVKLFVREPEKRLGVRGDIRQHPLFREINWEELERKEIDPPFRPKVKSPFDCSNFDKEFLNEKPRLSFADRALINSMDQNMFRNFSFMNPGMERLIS

Regarding `COc1cc2c(cc1Nc1nc(Nc3ccsc3C(N)=O)c3cc[nH]c3n1)N(C(=O)CN(C)C)CCC2`, the inhibition in assay [1] is 0.7%; in [2], 4.62%; in assay [3], 3.81%; in [4], 1.91%; in assay [5], 10.2%; in assay [6], -0.18%. In addition, the inhibition in assay [7] was 1.94%; in assay [8], 1.28%; in assay [9] it was 3.46%; in [10], -0.4%; in assay [11] it was -0.5%; in [12] it was 4.39%. In addition, the inhibition in [13] was 10.2%; in [14], -1.27%; in [15], 2.49%; in assay [16] it was 3.95%; in [17], 19.8%; in assay [18] it was 12.2%.

With `NS(=O)(=O)c1ccc(N/C=C2\C(=O)Nc3ccc4ncsc4c32)cc1`, the inhibition is 20.8% in [1]; 2.9% in [2]; 6.91% in [3]; 1.26% in assay [4]; 3.04% in [5]; -0.49% in assay [6]. Moreover, the inhibition in [8] was found to be 1.67%; in assay [9], 6.53%; in [19], 1.16%; in assay [20] it was 5.52%; in assay [10], 1.93%; in [11] it was 2.78%. In addition, the inhibition in assay [12] is 3.02%; in [13], 6.57%; in assay [14], 1.34%; in assay [15], 3.28%; in [16], 22.4%; in assay [17] it was 67.3%. Further, the inhibition in assay [18] is 16.3%.

Take `COc1cccc(-n2ncc3c(N/N=C/c4ccncc4)ncnc32)c1`: the inhibition in assay [1] amounted to 3.34%; in assay [2] it was 1.96%; in assay [3], 4.25%; in [4], 2.71%; in assay [5] it was 8.07%; in [6], 1.63%. The inhibition in assay [7] turned out to be 7.79%; in [8], 4.72%; in assay [9], 2.1%; in [19], 1.76%; in assay [20], 7.85%; in assay [10], 3.39%. For the same compound, the inhibition in assay [11] worked out at 13.1%; in assay [12] it was 2.97%; in assay [13] it was 5.71%; in [14] it was 2.37%; in [15], 9.57%; in [16] it was 4.37%. Further, the inhibition in [17] was determined as 10.1%; in assay [18] it was 4.75%.

In the case of `COc1cc(C=NNc2ncnc3c2cnn3Cc2ccccc2)ccc1O`, the inhibition was -3.37% in assay [1]; -0.54% in assay [2]; 5.93% in [3]; -0.63% in [4]; 3.5% in [5]; 0.36% in assay [6]. Also, the inhibition in assay [7] is 3.19%; in assay [8], -5.63%; in [9] it was -0.89%; in assay [19], -2.68%; in assay [20], 2.96%; in assay [10], -1.06%. Further, the inhibition is -0.54% in [11]; -1.05% in [12]; 1.99% in [13]; -1.09% in [14]; 1.44% in assay [15]; -4.01% in assay [16]. The inhibition was -1.69% in assay [17] and -3.31% in assay [18].

As to `NS(=O)(=O)c1ccc(-c2ccc3c(NC(=O)C4CC4)n[nH]c3c2)cc1`, the inhibition in assay [1] was 2.67%; in [2], 1.34%; in [3], 1.63%; in [4], 0.82%; in [5] it was 0.13%; in assay [6], -1.4%. Also, the inhibition is -0.63% in assay [7]; 3.31% in assay [8]; -0.1% in assay [9]; -1.07% in assay [19]; 0.37% in [20]; 1.06% in [10]. The inhibition was 3.22% in assay [11]; 1.13% in assay [12]; -0.43% in [13]; 0.67% in [14]; 1.78% in assay [15]; 1.17% in [16]. For the same compound, the inhibition in assay [17] was found to be 1.47%; in assay [18] it was 1.52%.

For the compound `CCn1c(-c2nonc2N)nc2c(C#CC(C)(C)O)ncc(OC[C@@H]3CCCN3)c21`, the inhibition in assay [1] was 0.24%; in [2] it was 68.7%; in assay [3], 81.2%; in assay [4] it was 2.42%; in [5], 18.4%; in assay [6], 30.1%. In addition, the inhibition in [7] came to 61.3%; in [8] it was 87.1%; in assay [9] it was 96.3%; in assay [19], 9.3%; in [20] it was 44.6%; in assay [10], 0.62%. Further, the inhibition in assay [11] amounted to 11.4%; in [12], 30%; in assay [13], 72.3%; in [14], 7.63%; in [15] it was 37.1%; in assay [16] it was 2.68%. The results for the inhibition in assay [17] and in assay [18] were 19.2% and 4.02%, respectively.

In the case of `CCn1c(-c2nonc2N)nc2c(C#CCN)ncc(OCCCN)c21`, the inhibition is 1.2% in [1]; 7.1% in assay [2]; 1.06% in assay [4]; 4.21% in assay [5]; 14.7% in assay [6]; 47.8% in assay [7]. The inhibition was 19.6% in assay [8]; 73.4% in [9]; 3.97% in assay [19]; 4.01% in assay [20]; 2.51% in assay [10]; 16.5% in assay [11]. Further, the inhibition is 6.73% in assay [12]; 38.6% in assay [13]; 4.07% in assay [14]; 12% in [15]; -1.16% in assay [16]; -3.02% in assay [17]. Moreover, the inhibition in assay [18] was -2.14%.

In general, inhibition refers to the change of the read-out against control, counted positive when it falls.
